Compound activity from PubChem BioAssay.
KB-V1 MDR tox – kills drug-selected multidrug resistant KB-V1 cells; KB-V1 MDR cells viability, CellTiter-Glo, 72 h; Potency, µM (titrated, usually from 46.1 µM), most hits filed as cytotoxic; hit rate 3.4% among 400,000; also: nearly all actives have a fitted effect of over 60% in size
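Drug-selected KB-V1 cells, grown in DMEM lacking phenol red with 10% FBS, receive compound titrations; after three days at 37 degrees C, surviving cell ATP is quantified by CellTiter-Glo luminescence and responses normalized and curve-fitted.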
HT1080-NT tox – kills 2HG-producing HT-1080-NT fibrosarcoma cells; HT-1080-NT fibrosarcoma viability, CellTiter-Glo ATP luminescence, 48 h; hit rate 1.6% among 360,000; Potency, µM (highest dose often 46.1 µM), for inactives: top-dose activity, negative = less viability, most hits filed as cytotoxic;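 also: NT is the 2HG producing partner of a matched IDH1 knockdown line; 0% = DMSO-treated cells and -100% = media-only wells without cells; nearly all actives have a fitted effect of over 55% in size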
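Viability by CellTiter-Glo luminescence after 48 h compound exposure at 37C of HT-1080-NT cells (750/well, RPMI, 5% FBS). % activity scaled between DMSO wells and medium-only wells, then curve-fitted and categorized by curve class.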
HT1080 IDH1KD tx – HT-1080 IDH1 knockdown cell toxicity (counter line) | AID 686971 | Potency, µM (doses to about 46.1 µM), inactives show at the top dose activity, negative = toxicity, usual class: cytotoxic | hit rate 2% among 360,000 | HT-1080 IDH1 knockdown viability, ATP luminescence, 48 h;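 also: 0% = DMSO wells and -100% = cell-free medium wells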
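After a 2 h attachment period, IDH1KD HT-1080 cells took pin-transferred compound for 48 h at 37 °C; ATP-based luminescence after 10 min room-temperature reagent incubation reported viability.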
DT40 TDP1 CPT – DT40-hTDP1 cell growth loss with CPT | chicken DT40 Tdp1-/-;hTDP1 cells + 20 nM CPT, ATP luminescence, 48 h | Potency, µM (top dose mostly 46.2 µM), inactives show at the highest dose activity change, negative = growth inhibition, actives largely listed as inhibitors | hit rate 12% among 420,000 | AID 686979; also: nearly all actives have a fitted effect of over 55% in size
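Chicken DT40 Tdp1-/- cells stably complemented with human TDP1 were seeded at 400 cells/well in medium containing 20 nM camptothecin, exposed to pin-transferred compounds, and grown at 37 °C for at least 48 hr. Viability was read as ATP luminescence.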
KB-3-1 tox – kills parental KB-3-1 adenocarcinoma cells; hit rate 1.4% among 400,000; Potency, µM (top dose mostly 46.1 µM), hits mostly cytotoxic; KB-3-1 viability, CellTiter-Glo ATP luminescence, 72 h; also: nearly all actives have a fitted effect of over 60% in size
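KB-3-1 parental drug-naive adenocarcinoma cells in DMEM/10% FBS, incubated 72 h at 37 C with pin-transferred compounds across a concentration series. Viability by CellTiter-Glo luminescence; concentration-response curves fitted after normalization.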
TDP1 cell noCPT – qHTS for Inhibitors of human tyrosyl-DNA phosphodiesterase 1 (TDP1): qHTS in cells in absence of CPT | Potency, µM (doses to about 46.2 µM), for the others: top-dose activity change, negative = growth inhibition, actives largely listed as inhibitors | hit rate 15% among 420,000 | DT40 Tdp1-/- hTDP1 cells, no CPT, ATP luminescence, 48 h; also: nearly all actives have a fitted effect of over 55% in size
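Cells were dispensed at 400 per well, compounds added by pin tool, plates incubated ≥48 hr at 37 °C, then CellTiter-Glo added for 30 min at room temperature before luminescence reading. Line: DT40 Tdp1-/- complemented with hTDP1; camptothecin omitted.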
Numbers without * were called inactive; i = inactive; ? = inconclusive; / = not tested or not shown; ! = not active in a repeat; [ ] = remark or other dose. Only some compounds are listed: those with a hit (about 19% of all), similar ones and a draw of the others. Calls follow the shape of the dose curve; as a rule, active = well fitted curve in the direction sought with a large enough effect; inconclusive = small, poorly fitted or top-dose-only effect, or another doubt; inactive = no such curve, though single readings can be large; an effect the other way counts as inactive or inconclusive. Unless noted, % is scaled to controls: 0 for no effect and ±100 for the full control effect; potency is read from the fitted curve at half-maximal effect.

SMILES	KB-V1 MDR tox	HT1080-NT tox	HT1080 IDH1KD tx	DT40 TDP1 CPT	KB-3-1 tox	TDP1 cell noCPT
Clc1cc(Cl)cc(Nc2ccccc2CN(C/C=C/c2ccc3c(c2)OCO3)Cc2ccccc2)c1	i	-1.7%	-1.0%	5.8%	i	-8.5%
COc1ccc(OCC(O)Cn2c(Nc3cccc(C)c3)nc3c2c(=O)n(C)c(=O)n3C)cc1 (centres undefined)	i	4.6%	7.1%	?	i	14.6µM*
CC(C)c1ccc(CC(=O)N2CCC2(C)C(=O)NS(=O)(=O)c2ccc(Cl)s2)cc1 (centres undefined)	i	-0.9%	24.1%	2.9%	i	11.1%
Cc1cccn2c(=O)c3cc(C(=O)NC4CCCCC4)n(C)c3nc12	?	19.9%	3.3%	4.61µM*	?	3.26µM*
CCC(C)Sc1ccc([C@@H]2[C@@H]3C(=O)N(C)C(=O)[C@@H]3[C@]3(C(=O)OC)CCCCN23)cc1OC (some centres undefined)	i	1.8%	-15.4%	?	i	18.4µM*
Cc1ccc(/C=C2\SC(=S)N(CCCC(=O)Nc3ccccn3)C2=O)cc1	?	0.2%	-6.7%	?	?	?
COCCCC/C(=N\OCCN)c1ccc(C(F)(F)F)cc1	?	?	18.4µM*!	13µM*!	?	20.6µM*
CCCCn1c(SCC(=O)Nc2ccc3c(c2)OCO3)nc2c1c(=O)n(C)c(=O)n2C	5.8µM*	8.0%	-13.5%	16.4µM*	20.6µM*	?
COC(=O)c1cccc(Nc2c(-c3ccc(SC)cc3)nc3nc[nH]n23)c1	i	/	/	-14.6%	i	-15.7%
COc1cc(S(=O)(=O)Nc2ccc(C)cc2)ccc1N=Cc1c(C)c(C#N)c(=O)n(C)c1O	i	11.6%	4.1%	?	?	13µM*
CCCS(=O)(=O)NC(=O)C1(C)CCCN(C(=O)c2ccc(C(=O)OC)cc2)C1 (centres undefined)	i	?	8.2%	-2.7%	i	-2.3%
OC(CNCc1ccccc1F)COc1cccc2ccccc12 (centres undefined)	i	?	14.6µM*	?	i	?
Cn1c(CC(=O)Nc2ccc(Cl)cc2)nnc1SCC(=O)N1CCOCC1	/	5.5%	9.3%	15.2%	/	-17.6%
CCCCCc1c(-c2ccc(OC)cc2)ncn1CCc1ccccc1OC	10.3µM*	20.6µM*	16.4µM*	13µM*	?	14.6µM*
O=C(C[C@H]1C(=O)N(c2ccccc2)C[C@@H]1Cc1ccccc1)Nc1ccccc1	9.2µM*!	10.9%	6.5%	?	23.1µM*!	?
COc1ccccc1/C=N\NC(=O)c1c(C)nc2ccc(Cl)cn12	i	13.3%	8.5%	1.1%	i	-22.4%
COc1cc(OC)cc(C(=O)Nc2cc(-c3nc4cccnc4s3)ccc2C)c1	i	/	/	?	i	10.3µM*
COc1ccc(OC)c(-c2cc(Cl)c3c(c2)CC(CNC(=O)[C@@H]2CCCN2C(C)=O)O3)c1 (some centres undefined)	/	/	/	19.5%[9.04 µM]	/	-15.4%
Cc1ccc2c(CN3CCN(c4ccc(Cl)c(Cl)c4)CC3)cc(=O)oc2c1	i	8.9%	3.4%	?	i	?
CCN(c1ccccc1)S(=O)(=O)c1ccc(OC)c(NC(=O)c2ccccc2OC)c1	i	-10.3%	-6.0%	20.6µM*	i	?
COc1cc2c(c(OC)c1OC)C(=O)C(=Cc1ccccc1)O2	i	6.0%	11.0%	?	i	?
O=C(N/N=C\c1ccc([N+](=O)[O-])o1)c1cncc(Br)c1	?	20.6µM*	16.4µM*	4.61µM*	?	6.51µM*
CC(NC(=O)C(C)N1CCN(Cc2ccccc2)CC1)c1ccc(F)cc1 (centres undefined)	i	-11.7%	-9.0%	1.3%	i	-14.6%
Cc1nn(Cc2ccccc2)c(C)c1C(=O)OCC(=O)c1cc(C)n(CC(F)(F)F)c1C	?	-11.0%	?	25.9µM*	?	25.9µM*
CCN1CCCc2cc(CN(CCN3CCOCC3)C(=S)Nc3ccc(OC)cc3)ccc21	i	0.0%	1.3%	-17.3%	i	-15.0%
Cc1cccc(C)c1Cn1c(C)c(C(=O)NCCC#N)sc1=O	?	9.3%	9.1%	-6.2%	i	-4.8%
